Reference: the supplement of paper PMC4466140

Columns and labels:
Assay in all cases: SPOT peptide array binding signal intensity (averaged, normalized) (arbitrary units (background-subtracted, floor 0; scale differs between SH3 domains)); higher = stronger binding of the SH3 domain to the peptide
AgAbp1 = biological target: AgAbp1
Experimental: (§1)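 GST-tagged SH3 domains from S. cerevisiae (Sc), A. gossypii (Ag), C. albicans (Ca) and S. pombe (Sp) were incubated at 10 ug/ml overnight at 4 C on cellulose SPOT membranes carrying 292 synthetic 15-mer peptides mined from the S. cerevisiae proteome (cysteines replaced by serines). Binding was detected with anti-GST antibody, HRP secondary and chemiluminescence, quantified with Genespotter, and reported as normalized spot intensities averaged over biological replicates.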

AgBbc1 = biological target: AgBbc1
Experimental: as §1

AgBem1-D1 = biological target: AgBem1-D1
Experimental: as §1

AgBzz1-D1 = biological target: AgBzz1-D1
Experimental: as §1

AgBzz1-D2 = biological target: AgBzz1-D2
Experimental: as §1

AgCyk3 = biological target: AgCyk3
Experimental: as §1

AgFus1 = biological target: AgFus1
Experimental: as §1

AgHof1 = biological target: AgHof1
Experimental: as §1

AgHse1 = biological target: AgHse1
Experimental: as §1

AgLsb1 = biological target: AgLsb1
Experimental: as §1

AgLsb4 = biological target: AgLsb4
Experimental: as §1

AgMyo5 = biological target: AgMyo5
Experimental: as §1

AgNbp2 = biological target: AgNbp2
Experimental: as §1

AgRvs167 = biological target: AgRvs167
Experimental: as §1

AgSho1 = biological target: AgSho1
Experimental: as §1

AgSla1-D1-D2 = biological target: AgSla1-D1-D2
Experimental: as §1

AgSla1-D3 = biological target: AgSla1-D3
Experimental: as §1

CaAbp1-D1 = biological target: CaAbp1-D1
Experimental: as §1

CaAbp1-D2 = biological target: CaAbp1-D2
Experimental: as §1

CaBbc1 = biological target: CaBbc1
Experimental: as §1

CaBem1-D1 = biological target: CaBem1-D1
Experimental: as §1

CaBzz1-D1 = biological target: CaBzz1-D1
Experimental: as §1

CaBzz1-D2 = biological target: CaBzz1-D2
Experimental: as §1

CaCyk3 = biological target: CaCyk3
Experimental: as §1

CaFus1 = biological target: CaFus1
Experimental: as §1

CaHof1 = biological target: CaHof1
Experimental: as §1

CaHse1 = biological target: CaHse1
Experimental: as §1

CaLsb1 = biological target: CaLsb1
Experimental: as §1

CaLsb4 = biological target: CaLsb4
Experimental: as §1

CaMyo5 = biological target: CaMyo5
Experimental: as §1

CaNbp2 = biological target: CaNbp2
Experimental: as §1

CaRvs167 = biological target: CaRvs167
Experimental: as §1

CaRvs167-3 = biological target: CaRvs167-3
Experimental: as §1

CaSho1 = biological target: CaSho1
Experimental: as §1

CaSla1-D1-D2 = biological target: CaSla1-D1-D2
Experimental: as §1

CaSla1-D3 = biological target: CaSla1-D3
Experimental: as §1

ScAbp1 = biological target: ScAbp1
Experimental: as §1

ScBbc1 = biological target: ScBbc1
Experimental: as §1

ScBem1-D1 = biological target: ScBem1-D1
Experimental: as §1

ScBzz1-D1 = biological target: ScBzz1-D1
Experimental: as §1

ScBzz1-D2 = biological target: ScBzz1-D2
Experimental: as §1

ScCyk3 = biological target: ScCyk3
Experimental: as §1

ScFus1 = biological target: ScFus1
Experimental: as §1

ScHof1 = biological target: ScHof1
Experimental: as §1

ScHse1 = biological target: ScHse1
Experimental: as §1

ScLsb1 = biological target: ScLsb1
Experimental: as §1

ScLsb2 = biological target: ScLsb2
Experimental: as §1

ScLsb3 = biological target: ScLsb3
Experimental: as §1

ScLsb4 = biological target: ScLsb4
Experimental: as §1

ScMyo3 = biological target: ScMyo3
Experimental: as §1

ScMyo5 = biological target: ScMyo5
Experimental: as §1

ScNbp2 = biological target: ScNbp2
Experimental: as §1

ScPex13 = biological target: ScPex13
Experimental: as §1

ScRvs167 = biological target: ScRvs167
Experimental: as §1

ScSho1 = biological target: ScSho1
Experimental: as §1

ScSla1-D1-D2 = biological target: ScSla1-D1-D2
Experimental: as §1

ScSla1-D3 = biological target: ScSla1-D3
Experimental: as §1

SpAbp1-D1 = biological target: SpAbp1-D1
Experimental: as §1

SpBbc1 = biological target: SpBbc1
Experimental: as §1

SpBzz1-D1 = biological target: SpBzz1-D1
Experimental: as §1

SpBzz1-D2 = biological target: SpBzz1-D2
Experimental: as §1

SpCyk3 = biological target: SpCyk3
Experimental: as §1

SpHof1 = biological target: SpHof1
Experimental: as §1

SpHof1-2 = biological target: SpHof1-2
Experimental: as §1

SpHof1-3 = biological target: SpHof1-3
Experimental: as §1

SpHse1 = biological target: SpHse1
Experimental: as §1

SpLsb1 = biological target: SpLsb1
Experimental: as §1

SpLsb4 = biological target: SpLsb4
Experimental: as §1

SpMyo1 = biological target: SpMyo1
Experimental: as §1

SpNbp2 = biological target: SpNbp2
Experimental: as §1

SpPex13 = biological target: SpPex13
Experimental: as §1

SpRvs167 = biological target: SpRvs167
Experimental: as §1

SpSla1-D1-D2 = biological target: SpSla1-D1-D2
Experimental: as §1

SpSla1-D3 = biological target: SpSla1-D3
Experimental: as §1

QRIRKIPGIPLMSVG
SPOT peptide array binding signal intensity (AgAbp1): 26
SPOT peptide array binding signal intensity (AgBbc1): 184
SPOT peptide array binding signal intensity (AgBem1-D1): 63.5
SPOT peptide array binding signal intensity (AgBzz1-D1): 19.5
SPOT peptide array binding signal intensity (AgBzz1-D2): 34
SPOT peptide array binding signal intensity (AgCyk3): 1
SPOT peptide array binding signal intensity (AgFus1): 296
SPOT peptide array binding signal intensity (AgHof1): 29.2
SPOT peptide array binding signal intensity (AgHse1): 194
SPOT peptide array binding signal intensity (AgLsb1): 13.8
SPOT peptide array binding signal intensity (AgLsb4): 258
SPOT peptide array binding signal intensity (AgMyo5): ≤ 0
SPOT peptide array binding signal intensity (AgNbp2): 486
SPOT peptide array binding signal intensity (AgRvs167): 54.8
SPOT peptide array binding signal intensity (AgSho1): 104
SPOT peptide array binding signal intensity (AgSla1-D1-D2): 40.5
SPOT peptide array binding signal intensity (AgSla1-D3): 11.5
SPOT peptide array binding signal intensity (CaAbp1-D1): 253
SPOT peptide array binding signal intensity (CaAbp1-D2): 358
SPOT peptide array binding signal intensity (CaBbc1): 226
SPOT peptide array binding signal intensity (CaBem1-D1): 34.5
SPOT peptide array binding signal intensity (CaBzz1-D1): 162
SPOT peptide array binding signal intensity (CaBzz1-D2): 106
SPOT peptide array binding signal intensity (CaCyk3): 49.5
SPOT peptide array binding signal intensity (CaFus1): 707
SPOT peptide array binding signal intensity (CaHof1): 0.25
SPOT peptide array binding signal intensity (CaHse1): 94.2
SPOT peptide array binding signal intensity (CaLsb1): 1.25
SPOT peptide array binding signal intensity (CaLsb4): 2460
SPOT peptide array binding signal intensity (CaMyo5): 1.5
SPOT peptide array binding signal intensity (CaNbp2): 549
SPOT peptide array binding signal intensity (CaRvs167): 296
SPOT peptide array binding signal intensity (CaRvs167-3): 6.5
SPOT peptide array binding signal intensity (CaSho1): 303
SPOT peptide array binding signal intensity (CaSla1-D1-D2): 817
SPOT peptide array binding signal intensity (CaSla1-D3): 38.5
SPOT peptide array binding signal intensity (ScAbp1): 99
SPOT peptide array binding signal intensity (ScBbc1): 32.5
SPOT peptide array binding signal intensity (ScBem1-D1): 13.5
SPOT peptide array binding signal intensity (ScBzz1-D1): 2
SPOT peptide array binding signal intensity (ScBzz1-D2): 25
SPOT peptide array binding signal intensity (ScCyk3): 7
SPOT peptide array binding signal intensity (ScFus1): 284
SPOT peptide array binding signal intensity (ScHof1): 2
SPOT peptide array binding signal intensity (ScHse1): 553
SPOT peptide array binding signal intensity (ScLsb1): 9.25
SPOT peptide array binding signal intensity (ScLsb2): 13
SPOT peptide array binding signal intensity (ScLsb3): 3970
SPOT peptide array binding signal intensity (ScLsb4): 349
SPOT peptide array binding signal intensity (ScMyo3): ≤ 0
SPOT peptide array binding signal intensity (ScMyo5): ≤ 0
SPOT peptide array binding signal intensity (ScNbp2): 672
SPOT peptide array binding signal intensity (ScPex13): 408
SPOT peptide array binding signal intensity (ScRvs167): 1160
SPOT peptide array binding signal intensity (ScSho1): 1280
SPOT peptide array binding signal intensity (ScSla1-D1-D2): 1610
SPOT peptide array binding signal intensity (ScSla1-D3): 64
SPOT peptide array binding signal intensity (SpAbp1-D1): 116
SPOT peptide array binding signal intensity (SpBbc1): 9.25
SPOT peptide array binding signal intensity (SpBzz1-D1): 176
SPOT peptide array binding signal intensity (SpBzz1-D2): 5.75
SPOT peptide array binding signal intensity (SpCyk3): 5
SPOT peptide array binding signal intensity (SpHof1): 140
SPOT peptide array binding signal intensity (SpHof1-2): 51.5
SPOT peptide array binding signal intensity (SpHof1-3): 440
SPOT peptide array binding signal intensity (SpHse1): 242
SPOT peptide array binding signal intensity (SpLsb1): 17
SPOT peptide array binding signal intensity (SpLsb4): 3060
SPOT peptide array binding signal intensity (SpMyo1): ≤ 0
SPOT peptide array binding signal intensity (SpNbp2): 359
SPOT peptide array binding signal intensity (SpPex13): 22
SPOT peptide array binding signal intensity (SpRvs167): 1140
SPOT peptide array binding signal intensity (SpSla1-D1-D2): 89.5
SPOT peptide array binding signal intensity (SpSla1-D3): 27

YHSRRHPLALGFKYV
SPOT peptide array binding signal intensity (AgAbp1): 25.5
SPOT peptide array binding signal intensity (AgBbc1): 12
SPOT peptide array binding signal intensity (AgBem1-D1): 86
SPOT peptide array binding signal intensity (AgBzz1-D1): ≤ 0
SPOT peptide array binding signal intensity (AgBzz1-D2): ≤ 0
SPOT peptide array binding signal intensity (AgCyk3): 4
SPOT peptide array binding signal intensity (AgFus1): 566
SPOT peptide array binding signal intensity (AgHof1): 19
SPOT peptide array binding signal intensity (AgHse1): 187
SPOT peptide array binding signal intensity (AgLsb1): 2
SPOT peptide array binding signal intensity (AgLsb4): 2
SPOT peptide array binding signal intensity (AgMyo5): 3.25
SPOT peptide array binding signal intensity (AgNbp2): 41.5
SPOT peptide array binding signal intensity (AgRvs167): 7.67
SPOT peptide array binding signal intensity (AgSho1): 26
SPOT peptide array binding signal intensity (AgSla1-D1-D2): 26
SPOT peptide array binding signal intensity (AgSla1-D3): 17
SPOT peptide array binding signal intensity (CaAbp1-D1): 156
SPOT peptide array binding signal intensity (CaAbp1-D2): 81.5
SPOT peptide array binding signal intensity (CaBbc1): 6.75
SPOT peptide array binding signal intensity (CaBem1-D1): 121
SPOT peptide array binding signal intensity (CaBzz1-D1): 64
SPOT peptide array binding signal intensity (CaBzz1-D2): 22
SPOT peptide array binding signal intensity (CaCyk3): 4
SPOT peptide array binding signal intensity (CaFus1): 630
SPOT peptide array binding signal intensity (CaHof1): 4.5
SPOT peptide array binding signal intensity (CaHse1): 38.5
SPOT peptide array binding signal intensity (CaLsb1): 1.75
SPOT peptide array binding signal intensity (CaLsb4): ≤ 0
SPOT peptide array binding signal intensity (CaMyo5): 38.5
